High-throughput results (PubChem)
An excerpt weighted towards active compounds, which were near 11% of everything screened.
Bst PK mod: Pyruvate Kinase | purified pyruvate kinase, luminescence ATP production; ribose 5-phosphate activator present at AC10 | Potency, µM | 51,000 compounds, 1.2% hits | AID 361, 2006; in the data active = potency below about 11 µM; inconclusive = mostly about 12 µM to 25 µM;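 the screen sought inhibitors and activators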;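 note: scaled between full activation by ribose 5 phosphate and full inhibition by luteolin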
ERK AVP block: qHTS Assay for Inhibitors of the ERK Signaling Pathway using a Homogeneous Screening Assay; 72,000 compounds, 0.99% hits; HEK293-V1b, vasopressin-stimulated pERK AlphaScreen; Potency, µM (series often up to 57.5 µM), inactives show at the top dose activity, negative = inhibition, most hits filed as inhibitors; AID 995, 2007; note: nearly all actives have a fitted effect of over 55% in size
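qHTS, compounds titrated on V1b-expressing HEK293 cells. Preincubation 30 min at 37C, vasopressin 25 nM for 5 min, lysis 10 min, bead incubation 5 hr at room temperature.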
HADH2 inh: qHTS Assay for Inhibitors of HADH2 (Hydroxyacyl-Coenzyme A Dehydrogenase, Type II); recombinant HADH2, NADH fluorescence, beta-hydroxybutyryl-CoA; Potency, µM (doses to about 57.1 µM), for the others: at the highest dose activity change, negative = inhibition, actives largely listed as inhibitors; 73,000 compounds, 3.4% hits; note: nearly all actives have a fitted effect of over 60% in size
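NADH fluorescence (ex 360/em 450 nm) read every 30 s for 4 min; activity taken as last-minus-first time point difference. Enzyme 20 nM, NAD+ 1 mM, beta-hydroxybutyryl-CoA 90 uM, pH 9.0 Tris buffer.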
15-hLO inh: qHTS Assay for Inhibitors of 15-hLO (15-human lipoxygenase) | Polyunsaturated fatty acid lipoxygenase ALOX15 (Homo sapiens), P16050 | purified 15hLO-1, xylenol orange hydroperoxide absorbance | Potency, µM (top dose mostly 57.1 µM), without a hit: at the highest dose activity change, negative = inhibition, most hits filed as inhibitors | 74,000 compounds, 1.4% hits | AID 887, 2007; note: nearly all actives have a fitted effect of over 55% in size
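Purified human 15hLO-1 (40 nM) in 25 mM Hepes pH 7.5, 0.01% Triton X-100, preincubated 15 min RT with compound, then 50 uM arachidonic acid for 6 min. Hydroperoxide read by ferrous/xylenol orange, 30 min; 573/405 nm absorbance ratio gave progress.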
HSD17B inhib: qHTS Assay for Inhibitors of HSD17B4, hydroxysteroid (17-beta) dehydrogenase 4. 3-hydroxyacyl-CoA dehydrogenase type-2 (Homo sapiens), Q99714. recombinant HSD17B10, NADH fluorescence kinetic. Potency, µM (highest dose often 57.1 µM), for inactives: at the top dose activity change, negative = inhibition, usual class: inhibitors. 75,000 compounds, 7.6% hits;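 note: the protocol describes HADH2 (HSD17B10) and not the HSD17B4 of the title; nearly all actives have a fitted effect of over 70% in size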
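Activity followed as NADH fluorescence increase (ex 360, em 450 nm) every 30 seconds for 4 min, using final 90 uM beta-hydroxybutyryl CoA and 1 mM NAD+. Recombinant His-tagged enzyme, 20 nM, pH 9.0 Tris buffer, 15 min compound preincubation.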
FLuc inh: qHTS Assay for Inhibitors of Firefly Luciferase; Potency, µM (top dose mostly 57.1 µM), for the others: at the top dose activity change, negative = inhibition, actives largely listed as inhibitors; purified firefly luciferase, luminescence, 8 min; 72,000 compounds, 2.2% hits; note: nearly all actives have a fitted effect of over 40% in size
Target sequence (P08659 whole entry, looked up): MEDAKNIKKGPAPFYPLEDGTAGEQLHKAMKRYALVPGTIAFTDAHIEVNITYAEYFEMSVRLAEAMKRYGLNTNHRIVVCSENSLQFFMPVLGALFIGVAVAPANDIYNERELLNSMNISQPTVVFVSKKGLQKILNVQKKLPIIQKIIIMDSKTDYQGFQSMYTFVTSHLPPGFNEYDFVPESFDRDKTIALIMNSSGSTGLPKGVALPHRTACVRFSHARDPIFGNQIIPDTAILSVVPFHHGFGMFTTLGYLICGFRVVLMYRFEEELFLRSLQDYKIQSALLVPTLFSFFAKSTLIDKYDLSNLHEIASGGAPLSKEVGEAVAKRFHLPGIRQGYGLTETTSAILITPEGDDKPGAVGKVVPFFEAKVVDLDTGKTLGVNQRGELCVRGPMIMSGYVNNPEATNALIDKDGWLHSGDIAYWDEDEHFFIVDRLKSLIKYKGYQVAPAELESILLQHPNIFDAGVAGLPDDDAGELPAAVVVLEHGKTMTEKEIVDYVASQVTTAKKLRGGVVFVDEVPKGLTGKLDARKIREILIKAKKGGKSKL
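Titration-based qHTS; buffer 50 mM imidazole pH 7.2, 50 mM KCl, 7 mM MgCl2, 10 uM ATP, 0.01% Tween 20, 0.05% BSA; luciferase/luciferin detector mix added after compound; 8 min, ambient; luminescence.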
Active calls of the source: *; u = inconclusive; x = no result shown; ! = not confirmed by another sample; [ ] = remark or other dose. Unless noted, calls come from the whole dose curve; as a rule, active = well fitted curve in the direction sought with a large enough effect; inconclusive = small, poorly fitted or top-dose-only effect, or another doubt; inactive = no such curve, though single readings can be large; an effect the other way counts as inactive or inconclusive. Unless noted, % is set by controls: 0 for no effect and ±100 for the full control effect; potency is the fitted concentration of half-maximal effect.

SMILES	Bst PK mod	ERK AVP block	HADH2 inh	15-hLO inh	HSD17B inhib	FLuc inh
Cc1nc2cnc(N3CCNCC3)nc2n(CCC#N)c1=O	x	-30%	u	8%	25µM*	1%[11.4 µM]
Cc1ccc(C(=O)[C@@H]2[C@@H]3[C@@H](C(=O)[C@@H]4OC[C@H]3O4)[C@@H]3C=Cc4ccccc4N23)cc1	x	x	u	x	x	-2%[11.4 µM]
O=C(c1c[nH]c2ccc(S(=O)(=O)N3CCOCC3)cc2c1=O)N1CCCC1	>57	14%	13µM*	0%	25µM*	1%
COc1ccc(-c2cn3cccnc3n2)cc1NC(=O)c1ccc(Br)o1	>57	-7%	118%	-10%	25µM*	-6%
C[N+](C)(C)c1ncnc2c1ncn2[C@@H]1CCCCO1	x	-13%[11.5 µM]	8%[11.4 µM]	8%[11.4 µM]	-2%[11.4 µM]	4%[11.4 µM]
CCCCNc1nc(C)nc2c1nc(-c1ccccc1)n2CCN(C)C	x	-5%	u	-30%	32µM*	x
CCOc1ccc(-c2cc3nc(C4CCN(C(=O)OC(C)(C)C)CC4)c(C(=O)O)cn3n2)cc1	x	u	6%	-2%	32µM*	-1%
Cc1nccn1-c1c2c(c(C#N)c3nc4ccccc4n13)CCC2	x	-13%	-13%[11.4 µM]	-5%[11.4 µM]	25µM*	-6%
COc1cccc(C2CC(=O)N3CN(c4ccccc4F)CSC3=C2C#N)c1 (configuration not stated)	x	-17%	1.3µM*	u	u	-22%
CCOC(=O)c1c(N)sc(C(N)=O)c1C	x	13µM*	13µM*	u	-12%	0%
Cn1c(SCC(=O)NCc2cccs2)nnc1-c1ccc(S(=O)(=O)N2CCCC2)cc1	>57	3%	-7%	7%	3%	1%
CCN(CC)c1ccc(-c2c(C#N)c(N)nc(OC)c2C#N)cc1	x	4%	32µM*	1%	16µM*	-1%
COc1ccccc1CNc1nc(-c2ccoc2)nc2ccccc12	x	u	u	u	-21%	2%[2.29 µM]
CC(C)c1ccc(O)c(O)c(=O)c1 (tested in a mixture with another compound)	x	14%[11.5 µM]	-13%[11.4 µM]	-15%[11.4 µM]	1%[11.4 µM]	-1%[11.4 µM]
O=c1c2c([nH]c3ccccc13)CCCCCC2	>57	-8%	-27%	16%	-13%	-1%
Clc1ccccc1C(Nc1ncccn1)Nc1ncccn1	x	14%[11.5 µM]	3%[11.4 µM]	0%[11.4 µM]	1%[11.4 µM]	2%[11.4 µM]
CCc1c(C)sc(NC(=O)c2cc(C)on2)c1C#N	>57	-6%	-23%	0%	-10%	-29%
COc1ccc(C2CC(=O)C3=C(C2)Nc2ncnn2C3c2ccccc2C)cc1 (configuration not stated)	>57	-14%	u	-3%	-13%	2%
O=C(Cn1c(=O)oc2cc(S(=O)(=O)N3CCCC3)ccc21)Nc1ccc(C(F)(F)F)cc1	>57	15%	21%	-18%	32µM*	-2%
COc1c2c(nc3ccccc13)O[C@H]([C@@](C)(O)CO)C2	x	2%[25.7 µM]	-3%[25.6 µM]	16%[25.6 µM]	-3%[25.6 µM]	1%[25.5 µM]
COc1ccc(-c2ccc(-c3noc(-c4ccccc4)n3)c(OC)n2)cc1	>11	-23%	u	-3%	10µM*	-4%
Cc1ccc(-c2nc(-c3ccccc3)no2)c(Cl)c1	x	40%	-8%	4%	-9%	0.25µM*
CCOC(=O)N/N=C1/C[C@@H](O)[C@@H](O)[C@@H]2[C@@H]3C(=O)N(CC)C(=O)[C@H]3CC[C@@H]12	x	-9%[11.5 µM]	4%[11.4 µM]	8%[11.4 µM]	3%[11.4 µM]	-1%[11.4 µM]
COc1ccc(OC)c(C2CC(=O)N3CN(c4ccccc4F)CSC3=C2C#N)c1 (configuration not stated)	x	u	2.5µM*	u	u	-25%
COc1ccc2c(C(F)(F)F)cc(=O)oc2c1C	x	-8%	u	-5%	25µM*	4%
SMILES	Bst PK mod	ERK AVP block	HADH2 inh	15-hLO inh	HSD17B inhib	FLuc inh
Cc1cccn2c(=O)c3cc(C#N)c(=NC(=O)c4ccncc4)n(CCCOC(C)C)c3nc12	>57	3%	2µM*	u	3.2µM*	-4%
CCOC(=O)Cc1csc(NC(=O)CSc2ncnc3c2cnn3-c2ccccc2Cl)n1	>57	40µM*	1%	-13%	-3%	-2%
Cc1ccc2[nH]c3c(c2c1)CCc1cn[nH]c1-3	8.7*	u	u	-15%	16µM*	-6%
CC(=O)NCCNc1ncnc2ccc(-c3ccccc3C)cc12	x	-7%	2%	9%	u	1%[2.29 µM]
CCOC(=O)c1c(C)nc2ccccn12	>11	u	-3%	0%	8%	0%
CCOc1nc(-c2ccccc2)ccc1-c1noc(-c2ccc(OC)c(OC)c2)n1	>57	2%	92%	4%	u	-1%
CN(C)c1ncc2nc(-c3ccc(Cl)cc3)c(=O)n(CCC#N)c2n1	x	11%	51%	10%	25µM*	0%[11.4 µM]
COc1ncc2nc(-c3ccc(F)cc3)c(=O)n(Cc3ccc(F)cc3)c2n1	x	-3%	16%	-9%	20µM*	1%[11.4 µM]
CCCC[C@@H]1C[C@H]1C(NC(=O)c1ccccc1)c1ccc(-c2ccccc2)cc1 (some centres not stated)	x	22%	4%	x	0%	x
CCOC(=O)c1ccc(-c2c(C(=O)OCC)oc3cc(O)c(CC)cc3c2=O)o1	>57	u	6.3µM*	-4%	11%	0%
COc1ccc2c(c1)-c1ccccc1S(=O)(=O)N2C(C)=O	>57	9%	39%	3%	32µM*	2%
CCn1c2ccccc2c2cc(/C=N/n3cnnc3)ccc21	x	-15%	25µM*	-16%	25µM*	-5%
CSc1nc2nc(-c3ccccc3)cc(C(F)(F)F)n2n1	>57	-21%	u	-3%	32µM*	-4%
Cc1ccc(N2CC(C(=O)N3CCN(c4ccccc4)CC3)CC2=O)cc1 (configuration not stated)	>57	-6%	3%	7%	9%	2%
COc1ccccc1-c1cc(NCc2ccccc2)ncn1	x	u	1%	-22%	u	2%[2.29 µM]
CCCc1c(C)c2ccc(OCC(C)=O)cc2oc1=O	>57	-14%	20µM*	-1%	16µM*	-6%
O=C(Nc1ccc2c(c1)OCO2)N1CCN(C/C=C/c2ccccc2)CC1	>57	u	15%	32µM*	-13%	-1%
O=c1c[n+](CC[n+]2cc(=O)o[nH]2)[nH]o1	x	5%[11.5 µM]	-1%[11.4 µM]	1%[11.4 µM]	0%[11.4 µM]	1%[11.4 µM]
Cc1ccc(N)cc1O	x	9%	-23%	-28%	-6%	x
Cc1nc2cc(NCc3nc4ccccc4n3Cc3ccccc3)ccc2n1C	x	x	4%	11%	4%	x
